Assay results published in PubChem BioAssay AID620 (Sanford-Burnham Center for Chemical Genomics, 2007).
Among all 87,000 compounds or so, about 360 (0.41%) were called active. The full list was thinned out, with actives kept by preference. A number with no mark means an inactive call. Rule as the data show it: active = cytotoxicity above about 50%; inactive = the rest.

Assay: cytotoxicity in HT1080 fibrosarcoma cells, cell-based, fluorescence readout (AID 620);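 also: cells exposed to compound overnight then 4 h with Alamar Blue; 0% = vehicle DMSO and 100% = killing control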
Conditions: HT1080 viability, at 10 µM, stronger effect = higher value

Structure (SMILES) | cytotoxicity
CNS(=O)(=O)c1ccc(Oc2ccc(S(=O)(=O)NC)cc2)cc1 | -5.5%
O=C(Nc1nnc(C(F)(F)F)s1)c1cccnc1 | 24%
O=C(CC1(O)C(=O)Nc2cc(Cl)cc(Cl)c21)c1ccccc1O (stereo not drawn) | -66.6%
O=C(CCc1nc(-c2ccccc2)no1)NCc1ccco1 | 6.9%
COC(=O)C(Cc1cnc(Cl)s1)(C(=O)OC)c1ccc([N+](=O)[O-])cc1[N+](=O)[O-] | -2%
COc1ccccc1NS(=O)(=O)c1cccs1 | 8.9%
COc1cc(C2C3=C(Nc4ncnn42)c2ccccc2CC3)cc(OC)c1OC (stereo not drawn) | 63.8% (active)
CCOC(=O)c1[nH]c(C)c(C(=O)N2CCc3ccccc32)c1C | 57.9% (active)
Cc1ccsc1C1NC(=O)c2ccccc2N1 (stereo not drawn) | 7.3%
Cc1ccc(C(C#N)c2ccc3c(C(F)(F)F)cc(C(F)(F)F)nc3n2)cc1 (stereo not drawn) | -12.2%
O=C(O)C1C2CCC(O2)C1C(=O)Nc1cnn(Cc2ccccc2)c1 (stereo not drawn) | 13%
COc1ccc(N2CCN(C(=O)c3ccc(CS(=O)(=O)c4ccc(OC)cc4)o3)CC2)cc1 | -8.4%
COC(=O)[C@@]1(Cc2ccccc2)[C@H]2c3cc(C(=O)N(C)C)n(Cc4ccc(S(C)(=O)=O)cc4)c3C[C@H]2CN1C(=O)c1ccccc1 | 2.9%
CSc1cc(-c2ccccc2)n(Cc2c(Cl)cccc2Cl)c(=O)c1C#N | 58.7% (active)
CC(=O)c1ccc(NC(=O)c2ccn[nH]2)cc1 | -0.3%
O=C(CNc1cccc2ccccc12)N/N=C/C(Br)=C/c1ccccc1 | 1.9%
Cc1ccc(C(=O)N2c3ccccc3N(Cc3ccccc3)C(=O)C2(C)C)cc1 | -12.6%
COCCNc1nnc(SCC(=O)c2ccc3c(c2)OCO3)s1 | 1.3%
O=c1[nH]c(=O)n([C@H]2C[C@H](O)[C@@H](CO)O2)cc1F | 58.1% (active)
CCCC1=Nc2cc(C(=O)NCCCOCC)ccc2Sc2ccccc21 | 63.8% (active)
CC(C)C[C@H](NC(=O)N1CCN(c2ccccc2)CC1)C(=O)O | 6.2%
COC(F)(C(=O)Nc1ccc2c(c1)C(=O)NC2=O)C(F)(F)F (stereo not drawn) | 0.1%
COc1ccccc1NC(=O)Cn1nc(C(F)(F)F)c2c1CCCC2 | -0.3%
O=S(=O)(O/N=C1\CCCc2ccccc21)c1ccccc1 | 21.4%
CC(=O)OC(Cn1ccnc1)c1ccccc1 (stereo not drawn) | 7.8%
O=C(c1ccc2c3c(cccc13)CC2)N1CCOCC1 | -18.7%
Cc1cccnc1Nc1nc(-c2ccc(O)c(O)c2)cs1 | 9.2%
C=CCn1c(NC)cc(=O)n(C)c1=O | 9.8%
